# Measured values from PubChem BioAssay AID1863 (Southern Research Specialized Biocontainment Screening …, 2009).
# The whole screen tested about 300,000 compounds, of which about 480 (0.16%) were called active. These entries were drawn from the full list. Results with a measured potency or affinity are listed apart. Unmarked numbers belong to inactive results.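 How the source made its calls: active means inhibition over 29.93%, a cutoff 3 SD above the screen mean, later confirmed by dose response; inconclusive means inhibition over 29.93% but no dose response follow-up; inactive means inhibition at most 29.93% or unconfirmed.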
# Assay: inhibitors of PhoP regulon expression, primary screen, Salmonella Typhimurium, GFP reporter (AID 1863);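 further: 0% = low Mg2+ inducing control and 100% = high Mg2+ repressing control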
# Settings: S. Typhimurium PhoP-regulated promoter GFP reporter, 4 h; at 50 µM; active compounds read high
row,SMILES,inhibition [%]
1,Cc1ccc(SC2=C(Sc3ccc(C)cc3)C(=O)c3ccccc3C2=O)cc1,4.97
2,O=S1(=O)N=C(SCCO)c2ccccc21,-8.43
3,CCn1c(SCC(=O)NCCc2ccccc2)nc2c([nH]c3ccccc32)c1=O,-1.21
4,CCCc1nc2ccc(NC(=O)NCCC(=O)OCC)cc2c(=O)n1Cc1cccc(Cl)c1,6.26
5,O=C(NOC(=O)c1ccccc1F)c1ccc(OC(F)F)cc1,-1.76
6,CCOC(=O)Cn1c(=N)n(CCOc2cccc(C)c2)c2ccccc21,-6.78
7,O=C(O)Cn1c(COc2ccc(Cl)cc2)nc2ccccc21,-9.39
8,CCCCOC(=O)Cn1c2ccc(OC)cc2c2nc3ccccc3nc21,-30.4
9,CCCCCOC(=O)Cn1c(=O)oc2ccc(C)cc21,8.75
10,CCCCCCCCCCOC(=O)Cn1c(COc2ccccc2C)[n+](C)c2ccccc21,13.3
11,Cn1c(COc2ccccc2O)[n+](C)c2ccccc21,19.1
12,CCCCc1n(CC(=O)c2ccc(Cl)cc2)c2ccccc2[n+]1C,7.69
13,CCCCOC(=O)Cn1c(=O)n(CC(=O)OCCCC)c2ccccc21,1.46
14,Cc1onc(-c2c(Cl)cccc2Cl)c1C(=O)Nc1ccc2c(c1)OCO2,5.51
15,CN1CCN(NC(=S)NC2CCCCC2)CC1,2.99
16,CC1(c2ccncc2)Nc2ccccc2-c2nc3ccccc3n21 (stereo not drawn),4.56
17,CC1CCCCC1NC(=O)CNC(=O)c1cccs1 (stereo not drawn),0.65

row,SMILES,inhibition [%]
1,COC(=O)c1cc(OC)c(OC)cc1NC(=S)N1CCN(Cc2ccccc2)CC1,-2.33
2,CCN(Cc1ccccc1)Cc1ccc(OCc2ccccc2)cc1,-0.23
3,CC(=O)c1ccc(OCc2cc(C(=O)N3CCN4CCCC4C3)no2)cc1 (stereo not drawn),-1.66
4,CCCCOC(=O)Cn1c(=O)oc2ccc(C)cc21,1.86
5,CCCCCCOc1ccc(C(=O)O)cc1,-7.54
6,CCCCCOC(=O)Cn1c(=O)oc2ccccc21,5.08
7,CCCCOC(=O)Cn1c(=N)n(CCC)c2ccccc21,8.26
8,CCN(CC)CCN1C(=O)c2ccccc2NC1c1cccc(F)c1 (stereo not drawn),-1.91
9,CCN(c1ccc(NC(=O)COC(=O)/C=C/c2cccs2)cc1)C(C)C,1.21
10,CCOc1ccc(S(=O)(=O)N(CCO)CCO)cc1-c1nc2c(C(C)(C)C)nn(C)c2c(=O)[nH]1,6.61
11,COCCNCCCOc1ccc(Br)cc1Cl,2.25
12,OCCNCCCOc1ccc(Cl)cc1Br,9.05
13,Clc1ccc(OCCCNCc2ccccc2)c2ccccc12,13.7
14,CCc1cc(OCCCCNCc2ccccc2)ccc1Cl,-6.28
15,Cc1cc(Br)ccc1OCCNCc1ccccc1,5.75
16,COCCCNCCCOc1ccc(Cl)cc1Br,16.4
